Data reported in PubChem BioAssay.
Unmarked numbers belong to inactive results. For part of these data: Entries with a potency or affinity are not part of this list. The source made the active and inactive calls. Unless noted, no rule for the calls is given here.

Tests used:
[1] = antimalarial activity against Dd2 strain (AID 2302;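 active = growth inhibition above 50% at the single 2 µM test dose, taken to imply half-maximal potency below 2 µM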;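 also: 0% = DMSO untreated growth and 100% = chloroquine plus artemisinin killed control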); details: P. falciparum Dd2 in RBCs, LDH growth readout, 72 h; at 2 µM; hits give high values
[2] = human hepatoma cell viability loss – ATP luminescence, cytotoxicity control for P. falciparum antimalarial project, primary screen (AID 2303;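 active = inhibition above 50%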;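 also: 0% = DMSO wells and 100% = digitonin-killed cells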); details: HepG2 viability, 24-48 h, at 10 µM, hits give high values
[3] = molecular target: L-lactate dehydrogenase (Plasmodium falciparum (isolate CDC / Honduras)) (UniProt Q27743); test: PfLDH activity inhibition – cell lysate, 3D7 strain, counter-screen for P. falciparum growth inhibition project (AID 2304);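 also: 0% = vehicle and 100% = reference inhibitor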; details: P. falciparum 3D7 crude extract, LDH APAD/NBT absorbance; at 2 µM; hits give high values
[4] = inhibition of 3D7 malaria parasite growth – strain 3D7 (AID 2306);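 also: 0% = DMSO wells and 100% = chloroquine plus artemisinin control wells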; details: P. falciparum 3D7 erythrocytic growth, LDH absorbance, 72 h; at 2 µM; hits give high values
[5] = molecular target: Calcium-dependent protein kinase 1 (Plasmodium falciparum (isolate 3D7)) (UniProt P62344); test: PfCDPK1 kinase inhibitors, biochemical, TCAMS library (AID 1159585; cut-off not given, nearly all actives have IC50 up to about 0.98 µM;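 also: inhibitors leave more ATP so luminescence rises with inhibition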); details: recombinant PfCDPK1, Kinase-Glo ATP depletion luminescence
[6] = molecular target: Plasmodium falciparum protein kinase 6 (PK6, PF3D7_1337100) (UniProt Q8IDW1); test: PfPK6 kinase inhibitors, biochemical, TCAMS library (AID 1159586); details: recombinant PfPK6, Kinase-Glo ATP depletion luminescence
[7] = molecular target: Protein kinase 7 (PK7), Plasmodium falciparum 3D7 (PF3D7_0213400) (UniProt Q7YTF7); test: inhibition of Plasmodium PK7 catalytic activity – biochemical, TCAMS antimalarial set, Kinase-Glo luminescence (AID 1159587); details: recombinant PfPK7, Kinase-Glo ATP depletion luminescence
[8] = molecular target: Calcium-dependent protein kinase 4 (Plasmodium falciparum (isolate 3D7)) (UniProt Q8IBS5); test: PfCDPK4 kinase inhibitors, biochemical, TCAMS library (AID 1159588; cut-off not given, nearly all actives have IC50 up to about 0.91 µM); details: recombinant PfCDPK4, Kinase-Glo ATP depletion luminescence
Sequence of Calcium-dependent protein kinase 4 (Plasmodium falciparum (isolate 3D7)) (Q8IBS5 whole entry, looked up): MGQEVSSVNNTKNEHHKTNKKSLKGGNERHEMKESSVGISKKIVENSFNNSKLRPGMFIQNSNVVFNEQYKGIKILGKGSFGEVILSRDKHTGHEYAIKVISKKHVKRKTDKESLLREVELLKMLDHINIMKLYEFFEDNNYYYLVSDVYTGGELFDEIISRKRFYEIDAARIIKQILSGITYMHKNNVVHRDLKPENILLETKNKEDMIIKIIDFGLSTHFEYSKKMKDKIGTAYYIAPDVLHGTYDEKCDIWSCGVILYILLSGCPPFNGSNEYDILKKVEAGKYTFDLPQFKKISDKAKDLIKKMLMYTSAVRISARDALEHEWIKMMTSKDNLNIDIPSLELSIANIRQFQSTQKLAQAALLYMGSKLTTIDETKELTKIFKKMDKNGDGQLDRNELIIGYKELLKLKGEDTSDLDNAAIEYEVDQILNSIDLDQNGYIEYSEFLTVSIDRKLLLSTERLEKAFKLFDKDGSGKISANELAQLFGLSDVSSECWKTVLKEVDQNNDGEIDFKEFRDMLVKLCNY

Sequence of Plasmodium falciparum protein kinase 6 (PK6, PF3D7_1337100) (Q8IDW1 1-305): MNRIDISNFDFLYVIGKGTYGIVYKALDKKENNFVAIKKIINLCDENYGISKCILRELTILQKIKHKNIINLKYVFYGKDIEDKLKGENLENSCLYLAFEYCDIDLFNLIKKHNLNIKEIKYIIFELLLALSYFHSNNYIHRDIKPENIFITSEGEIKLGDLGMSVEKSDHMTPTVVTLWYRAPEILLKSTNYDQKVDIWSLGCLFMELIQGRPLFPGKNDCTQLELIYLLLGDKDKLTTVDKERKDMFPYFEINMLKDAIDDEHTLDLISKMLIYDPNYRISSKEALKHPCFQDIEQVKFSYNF
Sequence of L-lactate dehydrogenase (Plasmodium falciparum (isolate CDC / Honduras)) (Q27743 whole entry, looked up): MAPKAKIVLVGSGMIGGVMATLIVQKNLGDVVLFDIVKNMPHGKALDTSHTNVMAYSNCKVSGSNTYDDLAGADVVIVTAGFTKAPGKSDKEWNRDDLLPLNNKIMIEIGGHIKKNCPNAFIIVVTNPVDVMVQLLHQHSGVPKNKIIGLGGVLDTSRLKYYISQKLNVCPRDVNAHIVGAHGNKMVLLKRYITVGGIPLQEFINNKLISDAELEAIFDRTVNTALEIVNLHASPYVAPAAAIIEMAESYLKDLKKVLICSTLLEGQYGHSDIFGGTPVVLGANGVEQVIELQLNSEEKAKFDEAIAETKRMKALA
Sequence of Calcium-dependent protein kinase 1 (Plasmodium falciparum (isolate 3D7)) (P62344 whole entry, looked up): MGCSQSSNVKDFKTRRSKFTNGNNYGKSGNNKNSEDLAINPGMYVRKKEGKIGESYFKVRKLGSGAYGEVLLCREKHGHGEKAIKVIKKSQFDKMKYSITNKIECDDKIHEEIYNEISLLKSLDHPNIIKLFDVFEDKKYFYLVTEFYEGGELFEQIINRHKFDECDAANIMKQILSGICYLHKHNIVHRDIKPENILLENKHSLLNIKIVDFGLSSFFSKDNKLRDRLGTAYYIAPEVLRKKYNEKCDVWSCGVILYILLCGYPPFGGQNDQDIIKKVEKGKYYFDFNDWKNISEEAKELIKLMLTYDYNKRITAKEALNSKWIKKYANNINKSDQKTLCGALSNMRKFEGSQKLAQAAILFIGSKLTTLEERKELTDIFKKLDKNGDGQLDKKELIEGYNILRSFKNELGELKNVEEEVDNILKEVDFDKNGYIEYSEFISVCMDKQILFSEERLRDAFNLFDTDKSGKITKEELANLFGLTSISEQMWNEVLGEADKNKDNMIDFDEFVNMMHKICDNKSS
Sequence of Protein kinase 7 (PK7), Plasmodium falciparum 3D7 (PF3D7_0213400) (Q7YTF7 1-343): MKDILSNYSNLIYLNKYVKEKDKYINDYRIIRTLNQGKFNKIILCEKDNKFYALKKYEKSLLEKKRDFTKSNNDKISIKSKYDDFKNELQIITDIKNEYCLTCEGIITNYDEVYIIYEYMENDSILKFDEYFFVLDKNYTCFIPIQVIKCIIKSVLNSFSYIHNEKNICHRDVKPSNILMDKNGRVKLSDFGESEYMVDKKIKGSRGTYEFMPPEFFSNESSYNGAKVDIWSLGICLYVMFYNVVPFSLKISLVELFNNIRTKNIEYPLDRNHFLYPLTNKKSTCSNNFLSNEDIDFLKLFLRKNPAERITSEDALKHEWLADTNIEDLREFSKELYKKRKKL

| SMILES | growth inhibition [1] | inhibition [2] | inhibition [3] | growth inhibition [4] | outcome [5] | outcome [6] | outcome [7] | outcome [8] |
| --- | --- | --- | --- | --- | --- | --- | --- | --- |
| CCN=C1NC2=C(CC(C(C)(C)C)CC2)C2(CCC(C(C)(C)C)CC2)S1 (centres undefined) | 99% (active) | 40% | 4% | 99% (active) | inactive | inactive | inactive | inactive |
| CN1CCCC(CN2CCN(Cc3cccc(-c4ccc(-c5nc6ccccc6[nH]5)s4)c3)CC2)C1 (centres undefined) | 99% (active) | 52% (active) | -6% | 99% (active) | inactive | inactive | inactive | inactive |
| COc1ccc(-c2ccc(NC(=O)c3ccc(C#N)cc3)cc2)cc1CN1CCN(C)CC1 | 49% | 21% | 1% | 93% (active) | inactive | inactive | inactive | inactive |
